Source: PubChem BioAssay AID1159580 (chemical genetic matrix, 2015)
Where “and” joins values, the source holds several entries; their conditions need not be identical. Equal values may be shown once. Among all 5,500 compounds or so, about 2,000 (36%) were called active. Not shown: some 18% with an inconclusive outcome. Rule as the data show it: active = normalized growth mostly below about 0.91 (no sharp cut-off); inconclusive = no clear call, values can overlap the other calls; inactive = mostly above about 0.92. The list shows a part of the results.

Test: chemical genetic growth profiling, strain panel (AID 1159580);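 also: tested at 20 µM; growth read once vehicle control cultures reached saturation at 30 °C; 1 = growth at the plate median or of vehicle wells; lower values mean less growth of the strain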
Settings: growth OD

Measured: normalized growth

O=C(O)c1cc(=O)c2ccccc2[nH]1
inactive: S. cerevisiae deletion strains, locus YJR075W, strain HOC1, hits give low values 0.999 | S. cerevisiae deletion strains, locus YKL009W, strain mrt4, hits give low values 1.01 | S. cerevisiae deletion strains, locus YKL068W, hits give low values 0.991 | S. cerevisiae deletion strains, locus YKL085W, strain MDH1 (second series), hits give low values 0.998 | S. cerevisiae deletion strains, locus YKL085W, strain MDH1, hits give low values 0.998 | S. cerevisiae deletion strains, locus YKL160W, strain elf1, hits give low values 0.993 | S. cerevisiae deletion strains, locus YKL190W, strain CNB1, hits give low values 1 | S. cerevisiae deletion strains, locus YKR001C, strain vps1, hits give low values 1.01 | S. cerevisiae deletion strains, locus YKR026C, strain gcn3, hits give low values 0.98 | S. cerevisiae deletion strains, locus YKR091W, strain srl3, hits give low values 0.993 | S. cerevisiae deletion strains, locus YLL001W, strain dnm1, hits give low values 0.991 | S. cerevisiae deletion strains, locus YLL026W, hits give low values 0.994 | S. cerevisiae deletion strains, locus YLL041C, strain sdh2, hits give low values 0.98 | S. cerevisiae deletion strains, locus YLR027C, strain aat2, hits give low values 0.989 | S. cerevisiae deletion strains, locus YLR039C, strain RIC1, hits give low values 1.01 | S. cerevisiae deletion strains, locus YLR058C, strain SHM2, hits give low values 0.972 | S. cerevisiae deletion strains, locus YLR102C, strain apc9, hits give low values 1 | S. cerevisiae deletion strains, locus YLR113W, strain HOG1, hits give low values 1.01 | S. cerevisiae deletion strains, locus YLR221C, strain rsa3, hits give low values 0.973 | S. cerevisiae deletion strains, locus YLR258W, strain gsy2, hits give low values 0.98 | S. cerevisiae deletion strains, locus YLR262C, strain YPT6 (second series), hits give low values 1.04 | S. cerevisiae deletion strains, locus YLR262C, strain YPT6, hits give low values 1 | S. cerevisiae deletion strains, locus YLR268W, strain sec22, hits give low values 1.01 | S. cerevisiae deletion strains, locus YLR320W, strain mms22, hits give low values 0.977 | S. cerevisiae deletion strains, locus YLR330W, strain CHS5, hits give low values 0.989 | S. cerevisiae deletion strains, locus YLR342W, strain FKS1 (second series), hits give low values 1.01 | S. cerevisiae deletion strains, locus YLR342W, strain FKS1, hits give low values 0.986 | S. cerevisiae deletion strains, locus YLR357W, strain rsc2, hits give low values 0.936 | S. cerevisiae deletion strains, locus YLR370C, strain arc18, hits give low values 0.987 | S. cerevisiae deletion strains, locus YLR371W, strain rom2, hits give low values 0.986 | S. cerevisiae deletion strains, locus YLR384C, strain iki3, hits give low values 0.942 | S. cerevisiae deletion strains, locus YLR418C, strain cdc73, hits give low values 1.05 | S. cerevisiae deletion strains, locus YML016C, strain PPZ1, hits give low values 0.984 | S. cerevisiae deletion strains, locus YML032C, strain rad52, hits give low values 0.976 | S. cerevisiae deletion strains, locus YML120C, strain ndi1, hits give low values 0.99 | S. cerevisiae deletion strains, locus YML124C, strain tub3, hits give low values 0.992 | S. cerevisiae deletion strains, locus YMR058W, strain fet3, hits give low values 0.99 | S. cerevisiae deletion strains, locus YMR078C, strain ctf18, hits give low values 0.984 | S. cerevisiae deletion strains, locus YMR125W, strain sto1, hits give low values 0.972 | S. cerevisiae deletion strains, locus YMR129W, hits give low values 1 | S. cerevisiae deletion strains, locus YMR205C, strain PFK2, hits give low values 0.986 | S. cerevisiae deletion strains, locus YMR223W, strain ubp8, hits give low values 0.985 | S. cerevisiae deletion strains, locus YMR231W, strain pep5, hits give low values 0.973 | S. cerevisiae deletion strains, locus YMR263W, strain SAP30, hits give low values 0.988 and 0.996 | S. cerevisiae deletion strains, locus YMR307W, strain GAS1, hits give low values 1.09 | S. cerevisiae deletion strains, locus YNL067W, strain RPL9B, hits give low values 0.998 | S. cerevisiae deletion strains, locus YNL071W, strain lat1, hits give low values 1.01 | S. cerevisiae deletion strains, locus YNL128W, strain TEP1, hits give low values 0.963 | S. cerevisiae deletion strains, locus YNL153C, strain GIM3, hits give low values 1 and 1.01 | S. cerevisiae deletion strains, locus YNL175C, strain NOP13, hits give low values 0.978 | S. cerevisiae deletion strains, locus YNL183C, strain NPR1, hits give low values 0.893 | S. cerevisiae deletion strains, locus YNL197C, strain WHI3, hits give low values 0.981 | S. cerevisiae deletion strains, locus YNL209W, strain ssb2, hits give low values 0.989 | S. cerevisiae deletion strains, locus YNL224C, strain SQS1, hits give low values 0.989 | S. cerevisiae deletion strains, locus YNL233W, strain BNI4, hits give low values 0.993 | S. cerevisiae deletion strains, locus YNL248C, strain rpa49, hits give low values 0.987 | S. cerevisiae deletion strains, locus YNL250W, strain rad50, hits give low values 0.976 | S. cerevisiae deletion strains, locus YNL271C, strain bni1, hits give low values 0.997 | S. cerevisiae deletion strains, locus YNL298W, strain CLA4, hits give low values 1 | S. cerevisiae deletion strains, locus YNL307C, strain MCK1, hits give low values 0.998 | S. cerevisiae deletion strains, locus YNL322C, strain KRE1 (second series), hits give low values 0.975 | S. cerevisiae deletion strains, locus YNL322C, strain KRE1, hits give low values 0.991 and 1 | S. cerevisiae deletion strains, locus YNR049C, strain mso1, hits give low values 0.983 | S. cerevisiae deletion strains, locus YNR052C, strain pop2, hits give low values 1 | S. cerevisiae deletion strains, locus YOL006C, strain TOP1, hits give low values 1 | S. cerevisiae deletion strains, locus YOL012C, strain htz1 1.51 | S. cerevisiae deletion strains, locus YOL147C, strain pex11, hits give low values 0.999 | S. cerevisiae deletion strains, locus YOR001W, strain rrp6, hits give low values 0.954 | S. cerevisiae deletion strains, locus YOR061W, strain CKA2, hits give low values 0.969 | S. cerevisiae deletion strains, locus YOR069W, strain VPS5, hits give low values 0.995 | S. cerevisiae deletion strains, locus YOR070C, strain gyp1, hits give low values 0.995 | S. cerevisiae deletion strains, locus YOR080W, strain dia2, hits give low values 0.974 | S. cerevisiae deletion strains, locus YOR083W, strain WHI5 (second series), hits give low values 1.02 | S. cerevisiae deletion strains, locus YOR083W, strain WHI5, hits give low values 0.999 | S. cerevisiae deletion strains, locus YOR106W, strain vam3, hits give low values 1.01 | S. cerevisiae deletion strains, locus YOR136W, strain idh2, hits give low values 0.99 | S. cerevisiae deletion strains, locus YOR144C, strain elg1, hits give low values 0.994 | S. cerevisiae deletion strains, locus YOR184W, strain ser1, hits give low values 0.994 | S. cerevisiae deletion strains, locus YOR231W, strain MKK1, hits give low values 0.988 | S. cerevisiae deletion strains, locus YOR265W, strain rbl2, hits give low values 1 | S. cerevisiae deletion strains, locus YOR270C, strain vph1, hits give low values 1 | S. cerevisiae deletion strains, locus YOR290C, strain snf2, hits give low values 0.986 | S. cerevisiae deletion strains, locus YOR316C, strain cot1, hits give low values 0.983 | S. cerevisiae deletion strains, locus YPL051W, strain arl3, hits give low values 0.997 | S. cerevisiae deletion strains, locus YPL055C, strain LGE1, hits give low values 0.976 and 1.01 | S. cerevisiae deletion strains, locus YPL078C, strain atp4, hits give low values 0.987 | S. cerevisiae deletion strains, locus YPL106C, strain sse1, hits give low values 0.972 | S. cerevisiae deletion strains, locus YPL240C, strain hsp82, hits give low values 0.982 | S. cerevisiae deletion strains, locus YPL241C, strain CIN2, hits give low values 0.996 | S. cerevisiae deletion strains, locus YPL256C, strain CLN2, hits give low values 0.954 | S. cerevisiae deletion strains, locus YPR119W, strain clb2, hits give low values 0.99 | S. cerevisiae deletion strains, locus YPR141C, strain kar3, hits give low values 0.977 | S. cerevisiae deletion strains, locus YPR163C, strain tif3, hits give low values 0.997 | S. cerevisiae deletion strains, locus YPR167C, strain met16, hits give low values 0.997 | S. cerevisiae deletion strains, strain wtn01, hits give low values 0.992 | S. cerevisiae strains, strain wild type, hits give low values 0.992
